Results filed as inconclusive are left out. Activity calls are given as the source filed them. Unless noted, the call rests on the fitted dose curve; in most records, active means well fitted curve in the direction sought with a large enough effect; inconclusive means small, poorly fitted or top-dose-only effect, or another doubt; inactive means no such curve, though single readings can be large; an effect the other way counts as inactive or inconclusive.
Key:
[1] = target: Glucocorticoid receptor (Homo sapiens) (UniProt P04150); test: qHTS assay for small molecule agonists of glucocorticoid receptor signaling (AID 588532; active means well fitted curve in the direction sought with a large enough effect in the signal ratio, with a control signal flat; the % refers to the signal ratio;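 further: 100% = dexamethasone at 0.1 µM and 0% = DMSO only wells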); settings: HeLa MMTV-bla, beta-lactamase ratio, agonist, 18 h; stronger effect = higher value; percent of dexamethasone control, DMSO zero
In short: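 Cells were plated and rested 3-5 h at 37 C, compounds were added in titration and incubated 18 h, then CCF4 substrate was loaded for 2 h at RT before reading blue/green fluorescence. EC50 came from Hill-equation fitting.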

[2] = qHTS assay for small molecule antagonists of peroxisome proliferator-activated receptor delta signaling (AID 588535); settings: HEK293T PPARd-UAS-bla, beta-lactamase FRET ratio, 18 h; 460 nm channel;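 further: cells co-treated with a PPAR-delta agonist as stimulator during compound exposure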
In short: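 Beta-lactamase reporter read-out (405 nm excitation, 460/530 nm emission) after CCF4 loading for 2 hrs at RT. HEK293T PPAR-delta-UAS-bla cells, 2% charcoal/dextran FBS, compounds for 18 hrs at 37 C. Hill fit gave IC50 and efficacy.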

[3] = target: Peroxisome proliferator-activated receptor gamma (Homo sapiens) (UniProt P37231); test: qHTS assay for small molecule agonists of peroxisome proliferator-activated receptor gamma signaling (AID 588536; active means well fitted curve in the direction sought with a large enough effect in the signal ratio, with a control signal flat, not every such curve was filed as active; the % refers to the signal ratio;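 further: 0% = DMSO basal wells and 100% = rosiglitazone at 2 µM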); settings: HEK293 PPARg-UAS-bla, beta-lactamase ratio, 16 h, percent of rosiglitazone response, DMSO as zero; series mostly up to 76.7 µM
In short: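 Using GeneBLAzer HEK293 cells, response was quantified by CCF4 fluorescence and normalized between basal DMSO (0%) and rosiglitazone 2 uM (100%); curves yielded half-maximal stimulation concentration and efficacy.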

[4] = target: Peroxisome proliferator-activated receptor gamma (Homo sapiens) (UniProt P37231); test: qHTS assay for small molecule antagonists of peroxisome proliferator-activated receptor gamma signaling (AID 588537; active means well fitted inhibition curve with a large enough effect in the signal ratio, with a control signal flat, not every such curve was filed as active; the % refers to the signal ratio;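 further: reporter cells co-stimulated with 50 nM rosiglitazone agonist during compound treatment; % of control where 0% means no effect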); settings: HEK293 PPARg-UAS-bla, beta-lactamase ratio, antagonist mode; series mostly up to 76.8 µM
In short: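 Read-out: CCF4 fluorescence (ex 405, em 460/530 nm) after 2 h at RT. Cells were HEK293 carrying a UAS-bla reporter and treated 16 h at 37 C with compound plus rosiglitazone (50 nM final). Normalized to rosiglitazone and DMSO.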

[5] = target: Vitamin D3 receptor (Homo sapiens) (UniProt P11473); test: qHTS assay for small molecule antagonists of vitamin D receptor signaling (AID 588541; calls by dose curve;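 further: receptor activated by calcitriol during compound treatment; on the % scale 0 is the no-effect control and ±100 the full control effect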); settings: HEK293T VDR-UAS-bla, beta-lactamase ratio, antagonist mode; series mostly up to 76.7 µM
In short: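 VDR-UAS-bla HEK293T cells in 2% charcoal-stripped FBS were stimulated with 1-alpha,25-dihydroxyvitamin D3 (3 nM final) plus compound for 16 h at 37 C. The beta-lactamase CCF4 readout was normalized to 50 nM agonist and DMSO, and Hill fits gave IC50.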

[6] = target: Vitamin D3 receptor (Homo sapiens) (UniProt P11473); test: qHTS assay for small molecule agonists of vitamin D receptor signaling (AID 588543; calls by dose curve;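 further: 0% = DMSO basal and 100% = reference agonist control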); settings: HEK293T VDR-UAS-bla, beta-lactamase ratio, 16 h; series mostly up to 76.8 µM
In short: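 Reporter cells (HEK293T, VDR-UAS-bla) were seeded in medium with 2% charcoal-stripped serum and incubated 5 h, then compounds in concentration series were added for 16 h at 37 °C. Stimulation was scaled between DMSO basal and 50 nM 1α,25-dihydroxyvitamin D3.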

[7] = qHTS assay for small molecule agonists of retinoid X receptor alpha signaling (AID 588544; calls by dose curve; further: potency means the concentration at half of the fitted maximal effect;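 on activation: 0% = DMSO basal wells and 100% = reference agonist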); settings: HEK293T RXRa-UAS-bla, beta-lactamase reporter, 18 h; 530 nm emission
[8] = target: Retinoic acid receptor RXR-alpha (Homo sapiens) (UniProt P19793); test: as above; settings: HEK293T RXRa-UAS-bla, beta-lactamase reporter, 18 h; series mostly up to 76.7 µM
[9] = target: Thyroid hormone receptor beta (Homo sapiens) (UniProt P10828); test: qHTS assay for small molecule agonists of thyroid hormone receptor beta signaling (AID 588545; calls by dose curve;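 further: 0% = DMSO only and 100% = 10 nM T3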); settings: TR-UAS-bla GripTite HEK 293, beta-lactamase ratio, agonist mode, 18 h; series mostly up to 76.7 µM
In short: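 TR-UAS-bla-GripTite HEK 293 cells in medium with 2% charcoal/dextran FBS, 0.1 mM NEAA and 1 mM sodium pyruvate were treated with titrated compounds for 18 hrs at 37 C. Beta-lactamase reporter was read with CCF4 dye (ex 405, em 460/530 nm); EC50 from Hill fits.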

[10] = qHTS assay for small molecule antagonists of retinoid X receptor alpha signaling (AID 588546; active means well fitted inhibition curve with a large enough effect in the signal ratio, with a control signal flat, not every such curve was filed as active; the % refers to the signal ratio;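 further: cells stimulated with 9-cis-retinoic acid as agonist; on the % scale 0 is the no-effect control and ±100 the full control effect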); settings: HEK293T RXRa-UAS-bla, beta-lactamase ratio, antagonist mode; measured here: W530 green channel, cytotoxicity proxy
In short: (§1)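 Beta-lactamase reporter inhibition, read as CCF4 fluorescence ratio (ex 405, em 460/530 nm) after 2 h at RT. HEK293T UAS-bla cells, 2500/well, were stimulated with 9-cis-RA at 500 or 100 nM final alongside test compound for 18 h at 37 C.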

[11] = qHTS assay for small molecule activators of the p53 signaling pathway (AID 651743; active means well fitted activation curve with a large enough effect in the signal ratio, not every such curve was filed as active; the % refers to the signal ratio; further: % of control where 0% means no effect); settings: HCT-116 p53RE-bla, beta-lactamase FRET ratio, 16 h; activation: stronger effect = higher value
In short: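 Reporter: beta-lactamase driven by p53 response elements, stably integrated in HCT-116 cells. Cells seeded at 4,000/well, 5 h preincubation, compound (DMSO) 16 h at 37 C; B/G FRET substrate 2 h RT; fluorescence intensity read.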

[12] = qHTS assay for environmental chemicals that activate the Aryl hydrocarbon Receptor (AhR) signaling pathway (AID 651777); settings: 1A2-DRE human hepatoma cells, luciferase, 24 h; activation: stronger effect = higher value; further: % of control where 0% means no effect; nearly all actives have a fitted effect of over 15% in size
In short: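 Luminescence read-out: One-Glo added for 30 min at RT after 24 hr compound treatment (37 C, 5% CO2) of human hepatoma cells expressing a DRE/CYP1A2 promoter–luciferase reporter; increased signal indicates AhR activation.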

[13] = target: Peroxisome proliferator-activated receptor alpha (Homo sapiens) (UniProt Q07869); test: qHTS assay for small molecule agonists of the peroxisome proliferator-activated receptor alpha (PPARalpha) signaling pathway (AID 651778); settings: PathHunter PPARalpha complementation, chemiluminescence, 6 h; max response: stronger effect = higher value; further: potency means the concentration at half of the fitted maximal effect; on max response: % of control where 0% means no effect
In short: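 Enzyme-fragment complementation assay in which ligand-bound PPARalpha translocates and forms an active enzyme that generates chemiluminescence. Cells were plated overnight, exposed to compound for 6 hr at 37 C, and then given detection reagent for 60 min at room temperature.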

[14] = qHTS assay for small molecule agonists of the antioxidant response element (ARE) signaling pathway measured by Nrf2-dependant transcriptional activity (AID 720636; active means well fitted curve in the direction sought with a large enough effect in the repeat runs; an effect the other way counts as inactive or inconclusive;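 further: HepG2 cells with an ARE-driven luciferase reporter; % of control where 0% means no effect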); settings: ARE-luc HepG2, Nrf2 luciferase reporter, 16 h; series mostly up to 92.4 µM
In short: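 HepG2 ARE-luc reporter line, 1% dialyzed FBS; 6 hr attachment at 37 C, compound pinned in, 16 hr at 37 C/5% CO2; ONE-Glo, 30 min RT, luminescence read.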

[15] = qHTS assay for small molecule agonists of the antioxidant response element (ARE) signaling pathway measured by Nrf2-dependant transcriptional activity - cell viability counter screen (AID 720653; active means well fitted curve in the direction sought with a large enough effect in the repeat runs; an effect the other way counts as inactive or inconclusive; further: on the % scale 0 is the no-effect control and ±100 the full control effect); settings: ARE-bla HepG2 viability, CellTiter-Glo ATP luminescence, 16 h; max response: stronger effect = lower value
In short: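 ARE-bla HepG2 cells treated with compounds for 16 h at 37C; this counter screen measures viability as intracellular ATP by CellTiter-Glo luminescence after 30 min at room temperature.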

[16] = qHTS assay for cell viability of HEK293 cells (AID 743288); settings: ATP luminescence (CellTiter-Glo), 18 h; max response: stronger effect = lower value; further: on the % scale 0 is the no-effect control and ±100 the full control effect; nearly all actives have a fitted effect of over 50% in size
In short: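 Viable-cell counts were inferred from luciferase-based ATP content in HEK293 cells seeded at 2,000/well, pre-incubated ≥5 h, then dosed with DMSO-solubilised compounds for 18 h at 37 C.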

[17] = qHTS assay for cell viability of the p53RE-bla HCT-116 cell line (AID 743292); settings: p53RE-bla HCT-116 viability, ATP luminescence, 16 h; series mostly up to 95 µM; further: on the % scale 0 is the no-effect control and ±100 the full control effect; nearly all actives have a fitted effect of over 55% in size
In short: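 Luminescent ATP quantitation (CellTiter-Glo) served as the viability read-out; reagent was added after 16 h compound exposure at 37 C and read after 30 min at room temperature. Cells: p53RE-bla HCT-116, 4,000 per well.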

[18] = target: Retinoic acid receptor RXR-alpha (Homo sapiens) (UniProt P19793); test: qHTS assay for small molecule antagonists of retinoid X receptor alpha signaling (AID 588546); settings: HEK293T RXRa-UAS-bla, beta-lactamase ratio, antagonist mode;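 further: cells stimulated with 9-cis-retinoic acid as agonist; on the % scale 0 is the no-effect control and ±100 the full control effect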
In short: as §1

[19] = target: Nuclear receptor subfamily 1 group I member 2 (Rattus norvegicus) (UniProt Q9R1A7); test: qHTS assay for small molecule activators of the rat pregnane X receptor (rPXR) signaling pathway (AID 651751; call rule not given here; further: 0% is about no effect); settings: rPXR reporter cells, luciferase (One-Glo), 24 h
[20] = qHTS assay for small molecule activators of the human pregnane X receptor (PXR) signaling pathway (AID 720659; call rule not given here; further: 0% is about no effect); settings: DPX-2 HepG2 CYP3A4-luciferase, 24 h; series mostly up to 92.3 µM

Sequence of Thyroid hormone receptor beta (Homo sapiens) (P10828 whole entry, looked up): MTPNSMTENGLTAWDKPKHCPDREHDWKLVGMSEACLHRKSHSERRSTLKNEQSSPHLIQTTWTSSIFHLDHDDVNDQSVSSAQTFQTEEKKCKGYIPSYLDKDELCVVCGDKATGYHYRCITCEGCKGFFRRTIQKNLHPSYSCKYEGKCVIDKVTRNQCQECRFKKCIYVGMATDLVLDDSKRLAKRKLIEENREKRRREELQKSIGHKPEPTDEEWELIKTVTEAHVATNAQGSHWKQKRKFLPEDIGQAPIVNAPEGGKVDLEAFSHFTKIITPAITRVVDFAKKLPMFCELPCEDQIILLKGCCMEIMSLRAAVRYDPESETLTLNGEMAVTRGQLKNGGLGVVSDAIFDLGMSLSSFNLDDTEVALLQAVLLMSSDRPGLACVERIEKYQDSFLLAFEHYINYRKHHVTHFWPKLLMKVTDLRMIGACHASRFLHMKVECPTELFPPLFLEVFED
Sequence of Peroxisome proliferator-activated receptor alpha (Homo sapiens) (Q07869 whole entry, looked up, the tested form may be a part): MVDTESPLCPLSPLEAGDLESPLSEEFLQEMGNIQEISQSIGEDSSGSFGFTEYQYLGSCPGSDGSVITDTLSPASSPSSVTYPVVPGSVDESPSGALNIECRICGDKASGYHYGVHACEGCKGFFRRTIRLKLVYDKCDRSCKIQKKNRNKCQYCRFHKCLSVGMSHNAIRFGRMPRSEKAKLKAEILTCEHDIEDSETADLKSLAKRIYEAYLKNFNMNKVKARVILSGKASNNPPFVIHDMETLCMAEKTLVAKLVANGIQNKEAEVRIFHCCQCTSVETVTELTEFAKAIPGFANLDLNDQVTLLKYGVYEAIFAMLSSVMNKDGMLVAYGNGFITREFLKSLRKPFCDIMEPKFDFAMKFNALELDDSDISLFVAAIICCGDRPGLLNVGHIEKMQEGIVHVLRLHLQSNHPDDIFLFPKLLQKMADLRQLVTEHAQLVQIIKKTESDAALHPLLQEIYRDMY
Sequence of Vitamin D3 receptor (Homo sapiens) (P11473 whole entry, looked up): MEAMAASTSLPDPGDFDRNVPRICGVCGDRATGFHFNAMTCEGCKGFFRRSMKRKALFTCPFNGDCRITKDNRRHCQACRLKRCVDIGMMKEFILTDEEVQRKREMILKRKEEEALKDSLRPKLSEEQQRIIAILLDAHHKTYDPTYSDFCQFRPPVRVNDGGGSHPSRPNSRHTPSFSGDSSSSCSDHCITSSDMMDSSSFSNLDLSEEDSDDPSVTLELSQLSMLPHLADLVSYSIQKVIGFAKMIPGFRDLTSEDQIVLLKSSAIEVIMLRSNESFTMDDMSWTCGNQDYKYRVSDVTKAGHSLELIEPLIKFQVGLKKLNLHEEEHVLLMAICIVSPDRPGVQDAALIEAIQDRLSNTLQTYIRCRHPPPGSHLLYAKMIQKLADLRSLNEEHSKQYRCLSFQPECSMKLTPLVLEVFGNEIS
Sequence of Peroxisome proliferator-activated receptor gamma (Homo sapiens) (P37231 whole entry, looked up): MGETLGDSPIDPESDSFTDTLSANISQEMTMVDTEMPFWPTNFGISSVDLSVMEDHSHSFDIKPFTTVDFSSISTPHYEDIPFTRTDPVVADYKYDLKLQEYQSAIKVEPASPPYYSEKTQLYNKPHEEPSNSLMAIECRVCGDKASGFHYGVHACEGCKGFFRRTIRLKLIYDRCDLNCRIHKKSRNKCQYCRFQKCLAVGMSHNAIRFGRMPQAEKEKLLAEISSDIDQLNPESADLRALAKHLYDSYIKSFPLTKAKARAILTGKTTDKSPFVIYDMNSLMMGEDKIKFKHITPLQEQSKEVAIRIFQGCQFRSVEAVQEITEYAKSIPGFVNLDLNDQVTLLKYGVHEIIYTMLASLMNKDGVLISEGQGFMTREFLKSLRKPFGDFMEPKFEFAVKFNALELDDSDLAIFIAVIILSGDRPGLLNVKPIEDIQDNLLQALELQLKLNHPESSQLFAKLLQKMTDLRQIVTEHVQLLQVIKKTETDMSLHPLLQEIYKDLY
Sequence of Glucocorticoid receptor (Homo sapiens) (P04150 whole entry, looked up): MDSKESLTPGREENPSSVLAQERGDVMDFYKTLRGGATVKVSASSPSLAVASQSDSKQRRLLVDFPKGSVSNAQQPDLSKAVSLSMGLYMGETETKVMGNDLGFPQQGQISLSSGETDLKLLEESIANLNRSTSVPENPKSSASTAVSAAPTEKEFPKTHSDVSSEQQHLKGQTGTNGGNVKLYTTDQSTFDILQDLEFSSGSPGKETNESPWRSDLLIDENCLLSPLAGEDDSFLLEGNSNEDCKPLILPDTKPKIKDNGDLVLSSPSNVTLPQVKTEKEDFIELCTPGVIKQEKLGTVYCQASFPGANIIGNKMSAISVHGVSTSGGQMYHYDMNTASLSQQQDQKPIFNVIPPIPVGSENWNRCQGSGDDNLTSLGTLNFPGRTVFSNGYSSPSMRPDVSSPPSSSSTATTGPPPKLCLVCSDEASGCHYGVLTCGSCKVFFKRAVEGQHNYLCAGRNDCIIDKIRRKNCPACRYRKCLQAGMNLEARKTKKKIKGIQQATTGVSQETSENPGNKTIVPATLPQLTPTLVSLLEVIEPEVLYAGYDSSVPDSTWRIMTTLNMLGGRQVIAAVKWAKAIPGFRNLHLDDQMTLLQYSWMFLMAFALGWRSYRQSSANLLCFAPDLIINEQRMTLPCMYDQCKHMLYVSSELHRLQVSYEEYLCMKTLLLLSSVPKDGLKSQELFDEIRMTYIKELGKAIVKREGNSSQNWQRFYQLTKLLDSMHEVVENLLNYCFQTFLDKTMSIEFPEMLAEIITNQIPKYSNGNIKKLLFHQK
Sequence of Retinoic acid receptor RXR-alpha (Homo sapiens) (P19793 whole entry, looked up): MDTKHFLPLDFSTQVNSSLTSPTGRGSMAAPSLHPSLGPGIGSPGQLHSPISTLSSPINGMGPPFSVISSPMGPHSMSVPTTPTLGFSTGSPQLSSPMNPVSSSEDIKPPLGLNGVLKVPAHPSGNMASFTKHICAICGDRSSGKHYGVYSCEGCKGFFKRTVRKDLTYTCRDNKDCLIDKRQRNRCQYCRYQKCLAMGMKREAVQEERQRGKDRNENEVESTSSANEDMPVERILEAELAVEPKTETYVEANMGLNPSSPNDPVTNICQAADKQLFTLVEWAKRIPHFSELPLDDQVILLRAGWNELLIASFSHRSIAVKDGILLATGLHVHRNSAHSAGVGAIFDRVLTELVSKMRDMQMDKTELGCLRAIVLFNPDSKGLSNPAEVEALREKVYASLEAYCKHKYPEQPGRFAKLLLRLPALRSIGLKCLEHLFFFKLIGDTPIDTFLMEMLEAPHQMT
Sequence of Nuclear receptor subfamily 1 group I member 2 (Rattus norvegicus) (Q9R1A7 whole entry, looked up): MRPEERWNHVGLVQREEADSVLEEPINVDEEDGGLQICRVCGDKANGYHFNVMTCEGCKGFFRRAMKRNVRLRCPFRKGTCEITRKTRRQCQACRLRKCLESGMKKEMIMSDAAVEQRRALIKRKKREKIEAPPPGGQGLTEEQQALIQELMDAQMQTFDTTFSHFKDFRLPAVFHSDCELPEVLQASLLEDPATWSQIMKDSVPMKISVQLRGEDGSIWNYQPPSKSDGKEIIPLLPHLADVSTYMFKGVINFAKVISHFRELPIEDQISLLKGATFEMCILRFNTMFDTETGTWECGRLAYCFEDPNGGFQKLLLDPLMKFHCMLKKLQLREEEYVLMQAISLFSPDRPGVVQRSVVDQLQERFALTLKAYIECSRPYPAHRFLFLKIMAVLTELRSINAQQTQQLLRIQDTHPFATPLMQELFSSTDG

CC(=O)c1c(C)c([N+](=O)[O-])c(C(C)(C)C)c([N+](=O)[O-])c1C
-16.8%: max response [2]
-17.8%: max response [7]
inactive: activation [1] 3.65% | outcome [3] | Potency [4] | Potency [5] | outcome [6] | Potency [9] | activation [11] 6.99% | activation [12] 0.439% | max response [13] 8.73% | Potency [14] | max response [15] -1.24% | max response [16] -8.24% | Potency [17]
active: Potency [8] 28.2 µM
-24%: max response [10]

CCCCCCCCCCCCc1ccccc1
-7.45%: max response [7]
inactive: outcome [3] | Potency [5] | outcome [6] | Potency [8] | max response [18] 3.12% | activation [11] -0.535% | activation [12] 0.463% | max response [13] -0.756% | Potency [14] | max response [15] -12.7% | max response [16] 2.81% | Potency [17] | max response [19] 0.082% | outcome [20]
-16.5%: max response [10]
-16.9%: max response [2]

CC(C)CCCCCCCCCCCCCCC(=O)O
-6.99%: max response [7]
-12.3%: max response [10]
active: Potency [13] 39.8 µM
inactive: activation [1] -9.44% | outcome [3] | Potency [8] | Potency [9] | max response [18] -25.1% | activation [11] 1.15% | activation [12] -2.9% | Potency [14] | max response [15] 4.34% | max response [16] -0.822% | Potency [17] | max response [19] 1.88% | outcome [20]
7.35%: max response [2]

Oc1ccc(C(c2ccc(O)cc2)C(Cl)(Cl)Cl)cc1
inactive: activation [1] 1.17% | Potency [5] | outcome [6] | Potency [9] | activation [11] -3.4% | activation [12] 10% | max response [13] -1.42% | max response [15] -3.02% | max response [16] -13.2% | Potency [17] | max response [19] 2.83%

CC(C)C[C@H](NC(=O)OCC1c2ccccc2-c2ccccc21)C(=O)O
59%: max response [2]
inactive: activation [1] -5.5% | Potency [4] | Potency [9] | activation [11] -3.17% | max response [13] 11.8% | max response [15] -7.25% | max response [16] -22.2% | Potency [17]

— PubChem BioAssay (NCATS)
